This note sets out measurements from PubChem BioAssay (NCI).

Common to all, as to test: NCI-60 one-dose screen, 48 h (100 = growth as untreated, 0 = no growth, -100 = all killed)
What all share (details): 10 µM unless noted

Assay [1] deals with NCI-H23 lung.
For assay [2], the system named is NCI-H226 lung.
Assay [3] concerns NCI-H322M lung.
The test system of assay [4] is HOP-62 NSCLC.
Assay [5] relates to NCI-H460 lung.
The test system of assay [6] is HOP-92 NSCLC.
Assay [7] relates to NCI-H522 lung.
In assay [8] the test system is A549/ATCC NSCLC.
For assay [9], the system named is 786-0 renal.
Assay [10] concerns COLO 205 colon.
Assay [11] deals with DU-145 prostate.
For assay [12], the system named is K-562 leukemia.
In assay [13] the test system is MALME-3M melanoma.
The test system of assay [14] is MDA-MB-231 breast.
Assay [15] has as its system RXF 393 renal.
For assay [16], the system named is SF-268 CNS.
The subject of assay [17] is SF-295 CNS.
The test system of assay [18] is SF-539 CNS.
Assay [19] deals with UACC-257 melanoma.
In assay [20] the test system is M14 melanoma.

The panel holds about 83,000 compounds, 20% with a hit somewhere; the sample as a whole holds those more often.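 The test compound was applied at a single concentration to cells in 96-well plates for 48 hours, and percent growth was recorded.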 Values without a mark were called inactive. The source made the active and inactive calls. The calls were made as follows: active = growth percent below 10; inactive = the rest.

In the case of `O=CN1N=C(c2ccc(Cl)cc2)CC1c1cccc(Nc2ccnc3cc(C(F)(F)F)ccc23)c1` (stereo not given), the growth was 50.6% in assay [1]; 61.9% in [2]; 82.4% in assay [3]; 67.1% in assay [4]; 57.9% in [5]; 66.3% in assay [6]. For the same molecule, the growth was 57% in [7]; 61.4% in [8]; 81.5% in assay [9]; 60.1% in assay [10]; 70.1% in assay [11]; 24.9% in assay [12]. Moreover, the growth is 77.5% in [13]; 80.7% in assay [14]; 71.4% in assay [15]; 58.9% in assay [16]; 51.4% in assay [17]; 78.7% in assay [18]. Further, the growth was 52.1% in assay [19] and 74% in assay [20].

`COc1cccc(NC(=O)Nc2ccc(Nc3ncnc4[nH]c(C)c(C)c34)cc2)c1`: the growth in [1] was 111%; in assay [2], 101%; in assay [3] it was 114%; in assay [4] it was 103%; in assay [5] it was 102%; in [6] it was 104%. The growth was 90.8% in [7]; 92.7% in assay [8]; 113% in [9]; 112% in assay [10]; 110% in assay [11]; 94.4% in assay [12]. In addition, the growth in assay [13] is 122%; in assay [14] it was 108%; in assay [15] it was 111%; in assay [16] it was 94%; in assay [17] it was 95.5%; in assay [18], 69.3%. Besides, the growth in assay [19] is 98.3%; in assay [20], 106%.

Regarding `O=[N+]([O-])c1ccc(Oc2ccc(-c3ccccc3)cc2)cc1`, the growth in assay [1] was 85.3%; in [2] it was 76.7%; in assay [3], 100%; in assay [4], 92.1%; in assay [5] it was 92.9%; in [6], 74.3%. For the same molecule, the growth is 67.5% in assay [7]; 91.5% in [8]; 84.6% in assay [9]; 109% in assay [10]; 97.5% in assay [11]; 70.8% in assay [12]. Further, the growth is 109% in assay [13]; 88.5% in assay [14]; 102% in [15]; 94.5% in assay [16]; 89.4% in assay [17]; 94.7% in [18]. In addition, the growth in assay [19] is 98.1%; in assay [20], 98.3%.

Take `O=C(Nc1cccc(-c2cccc(F)c2)c1)C1CCN(Cc2cccc3cccnc23)CC1`: the growth is 69.2% in [1]; 71.5% in assay [2]; 78.2% in assay [3]; 63.8% in assay [4]; 37% in [5]; 44.2% in [6]. Moreover, the growth in [7] is 47.3%; in [8], 71.9%; in assay [9], 47.5%; in assay [10], -81% (active); in assay [11], 72%; in [12] it was -37.6% (active). The growth was -50% (active) in assay [13]; 37.8% in assay [14]; 68.6% in assay [15]; 56.8% in assay [16]; 56.1% in assay [17]; 69.5% in assay [18]. For the same molecule, the growth was -2.39% (active) in assay [19] and -54% (active) in assay [20].

With `COc1ccc(N(C)c2nc(Cl)nc3ccn(C)c23)cc1`, the growth in assay [1] was 27%; in assay [2] it was 30.3%; in [3] it was 49%; in [4], 17.7%; in [5] it was 2.4% (active); in assay [6] it was 5.65% (active). Besides, the growth in assay [7] was -36% (active); in [8], 10.7%; in assay [9], 12.6%; in [10], -71.1% (active); in assay [11] it was 2.61% (active); in assay [12], 7.28% (active). Also, the growth is 84.8% in assay [13]; 0.175% (active) in assay [14]; 48.3% in assay [15]; 24.3% in assay [16]; 15.5% in assay [17]; -32% (active) in assay [18]. The growth in assay [19] was 49.6%; in assay [20] it was -0.998% (active).

Turning to `COc1cc(-c2cn(-c3ccc(Cl)c(Cl)c3)c(=O)[nH]2)cc(OC)c1OC`, the growth in assay [1] is 92.4%; in [2], 93.1%; in [3] it was 69.7%; in assay [4], -1.73% (active); in assay [5], 96.7%; in assay [6], 82%. Besides, the growth in assay [7] was 74.5%; in [8], 89.7%; in assay [9] it was 14.4%; in assay [10], 105%; in assay [11], 100%; in [12] it was 84.3%. Further, the growth in assay [13] is 60.9%; in [14] it was 71.5%; in [15], 86.4%; in assay [16] it was 87.6%; in [17], 104%; in [18] it was 91.3%. Moreover, the growth in assay [19] was 87.4%; in assay [20], 95.2%.

Take `COC(=O)c1ccc2c(c1)n(Cc1ccc3ccccc3c1)c[n+]2Cc1ccc2ccccc2c1`: the growth was 34.6% in [1]; 61.3% in [2]; 57.2% in assay [3]; 63.8% in [4]; 28.6% in [5]; -10.7% (active) in [6]. Besides, the growth is 26.3% in assay [7]; 75% in assay [8]; 70.3% in assay [9]; 3.66% (active) in assay [10]; 72.5% in assay [11]; 20.6% in [12]. In addition, the growth in [13] was -4.4% (active); in [14] it was 28.5%; in assay [15] it was 69.3%; in assay [16], 40.9%; in assay [17] it was 58.7%; in assay [18], 65.7%. Moreover, the growth was 42% in assay [19] and 14.1% in [20].

In the case of `O=c1[nH]nc(-c2ccc(Br)cc2)c2sc(NC(=S)Nc3ccc(Cl)cc3)nc12`, the growth in assay [1] was 84.1%; in assay [2] it was 94.4%; in assay [3], 95.3%; in assay [4], 104%; in [5] it was 102%; in assay [6] it was 92.7%. Moreover, the growth in [7] is 94.1%; in assay [8] it was 102%; in [9], 102%; in [10], 124%; in assay [11] it was 110%; in [12] it was 98.6%. In addition, the growth is 94.2% in [13]; 92.4% in assay [14]; 111% in assay [15]; 100% in [16]; 96.8% in assay [17]; 103% in assay [18]. Besides, the growth was 113% in assay [19] and 95.3% in assay [20].
